The values below come from PubChem BioAssay (NCATS).

Inconclusive results are not listed. Activity calls are given as the source filed them. Calls follow the shape of the dose curve; as a rule, active = well fitted inhibition curve with a large enough effect; inconclusive = small, poorly fitted or top-dose-only effect; inactive = flat fitted curve, though single readings scatter.
% is scaled to controls: 0 for no effect and ±100 for the full control effect; potency is read from the fitted curve at half-maximal effect.

The experiment concerns NIH3T3. In words: Cytotoxic Profiling of Annotated Libraries Using Quantitative High-Throughput Screening (AID 1296008). Also: nearly all actives have a fitted effect of over 60% in size. Particulars: Five cell lines viability, CellTiter-Glo ATP luminescence, 48-72 h; max response: active compounds read low. The method in brief:
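Cytotoxicity was measured as CellTiter-Glo ATP luminescence, read after 10 min at room temperature. Compound treatment of the cells lasted 48 or 72 hr at 37 degrees Celsius in a qHTS format.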
(In ATP-based viability assays light output follows the ATP content of the culture.)
Regarding `CC#CC(=O)N1CCC[C@H]1c1nc(-c2ccc(C(=O)Nc3ccccn3)cc2)c2c(N)nccn12`, the max response was -4.42% (inactive).

For the compound `C[C@@H]1O[C@@H](O[C@H]2[C@H](O[C@H]3[C@H](O[C@H]4CC[C@@]5(C)C(CC[C@]6(C)C5CC=C5[C@@H]7CC(C)(C)C[C@@H](O)[C@]7(C)CC[C@]56C)[C@@]4(C)CO)O[C@H](C(=O)O)[C@@H](O)[C@@H]3O)OC[C@H](O)[C@@H]2O)[C@H](O)[C@H](O)[C@H]1O` (stereo not given in full), the max response is -4.51% (inactive).

As for `CN(C)c1nc(NC2CCC(NCCc3ccc(Br)cc3OC(F)(F)F)CC2)nc2ccccc12` (stereo not given), the Potency is 4.11 µM (active).

In the case of `C[C@H](Oc1ccc(S(C)(=O)=O)cc1C(=O)N1CCN(c2ncc(C(F)(F)F)cc2F)CC1)C(F)(F)F`, the max response was -19.7% (inactive).

`Nc1nccn2c(C3CCC(C(=O)O)CC3)nc(-c3cc4cccc(Cl)c4[nH]3)c12` (stereo not given): the Potency was 7.31 µM (active).

In the case of `C[C@H](NC(c1cccc(C[P+](=O)O)c1)[C@H](C)O)c1ccc(Cl)c(Cl)c1` (stereo not given in full), the max response is 3.54% (inactive).

As for `C=C(C(=O)OC)C1C(O)CC2(C)C(=O)CCC(O)(CO)C2C1O` (stereo not given), the result was inactive.

Turning to `Cc1[nH]nc(C(F)(F)F)c1Cc1sc2c(c1C(=O)N1C[C@](C)(O)CO1)c(=O)n(C)c(=O)n2C(C)C`, the Potency is 13 µM (active).

In the case of `C/C=C/c1ccc2oc(-c3ccc(O)c(OC)c3)c(C)c2c1`, the max response is -2.29% (inactive).

In the case of `CC(C)=CCC[C@](C)(O)[C@H]1CC[C@]2(C)[C@@H]1[C@H](O)CC1[C@@]3(C)CC[C@H](O)C(C)(C)[C@@H]3[C@@H](O[C@@H]3O[C@H](CO)[C@@H](O)[C@H](O)[C@H]3O[C@@H]3O[C@H](CO)[C@@H](O)[C@H](O)[C@H]3O)C[C@]12C` (stereo not given in full), the call was inactive.
